For assay [1], the target named is Tyrosine-protein kinase Lck (Homo sapiens) (UniProt P06239). As to conditions: at 10 µM.
Assay [2] has the same target. Particulars: at 1 µM.
Assay [3] has the same target. As to conditions: at 10 µM. This is another data set of the same source.
Assay [4] concerns the target Tyrosine-protein kinase Lyn (Homo sapiens) (UniProt P07948). As to conditions: at 1 µM.
Assay [5] shares this target. Particulars: at 10 µM.
In assay [6] the target is Mitogen-activated protein kinase 3 (Homo sapiens) (UniProt P27361). Particulars: at 1 µM.
Assay [7] has the same target. As to conditions: at 10 µM.
Assay [8] has as its target Mitogen-activated protein kinase 1 (Homo sapiens) (UniProt P28482). As to conditions: at 1 µM.
The target is the same in assay [9]. As to conditions: at 10 µM.
Assay [10] deals with MAP kinase-activated protein kinase 2 (Homo sapiens) (UniProt P49137). Particulars: at 1 µM.

This note sets out measurements from ChEMBL document CHEMBL2218924, “A broad activity screen in support of a chemogenomic map for kinase signalling research and drug discovery” (Biochem J, 2013).

Molecules are shown by their SMILES.

Sequence of MAP kinase-activated protein kinase 2 (Homo sapiens) (P49137 whole entry, looked up): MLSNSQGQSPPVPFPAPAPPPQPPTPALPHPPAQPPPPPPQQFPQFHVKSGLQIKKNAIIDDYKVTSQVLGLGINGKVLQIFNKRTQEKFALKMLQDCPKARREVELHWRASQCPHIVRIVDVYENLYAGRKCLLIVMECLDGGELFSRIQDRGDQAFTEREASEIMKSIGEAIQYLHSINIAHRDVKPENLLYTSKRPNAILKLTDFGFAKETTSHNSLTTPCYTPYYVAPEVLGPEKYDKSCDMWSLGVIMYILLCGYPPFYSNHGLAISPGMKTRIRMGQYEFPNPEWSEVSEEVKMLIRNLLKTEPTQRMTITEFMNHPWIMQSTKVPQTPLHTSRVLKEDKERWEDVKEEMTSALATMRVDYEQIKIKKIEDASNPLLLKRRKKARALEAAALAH
Sequence of Mitogen-activated protein kinase 3 (Homo sapiens) (P27361 whole entry): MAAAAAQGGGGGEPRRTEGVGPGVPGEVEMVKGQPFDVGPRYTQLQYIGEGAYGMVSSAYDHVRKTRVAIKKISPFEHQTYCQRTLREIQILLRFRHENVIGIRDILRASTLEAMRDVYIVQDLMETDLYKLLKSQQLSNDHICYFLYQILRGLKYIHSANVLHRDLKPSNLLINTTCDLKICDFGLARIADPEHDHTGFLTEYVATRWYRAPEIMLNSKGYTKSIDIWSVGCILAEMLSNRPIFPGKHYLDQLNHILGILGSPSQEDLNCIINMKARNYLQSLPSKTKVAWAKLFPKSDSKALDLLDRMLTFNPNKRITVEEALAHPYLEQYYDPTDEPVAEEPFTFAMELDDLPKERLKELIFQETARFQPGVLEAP
Sequence of Mitogen-activated protein kinase 1 (Homo sapiens) (P28482 whole entry): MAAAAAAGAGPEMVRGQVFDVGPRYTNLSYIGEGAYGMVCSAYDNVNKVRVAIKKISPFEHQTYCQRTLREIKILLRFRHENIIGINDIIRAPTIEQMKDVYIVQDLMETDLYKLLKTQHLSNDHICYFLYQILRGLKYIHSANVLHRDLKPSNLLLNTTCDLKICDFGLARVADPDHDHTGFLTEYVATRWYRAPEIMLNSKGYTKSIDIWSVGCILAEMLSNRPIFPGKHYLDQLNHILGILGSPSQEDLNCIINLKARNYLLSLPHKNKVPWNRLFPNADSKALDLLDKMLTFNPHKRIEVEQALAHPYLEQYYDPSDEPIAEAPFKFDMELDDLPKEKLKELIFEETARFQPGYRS
Sequence of Tyrosine-protein kinase Lyn (Homo sapiens) (P07948 2-512 limits assumed): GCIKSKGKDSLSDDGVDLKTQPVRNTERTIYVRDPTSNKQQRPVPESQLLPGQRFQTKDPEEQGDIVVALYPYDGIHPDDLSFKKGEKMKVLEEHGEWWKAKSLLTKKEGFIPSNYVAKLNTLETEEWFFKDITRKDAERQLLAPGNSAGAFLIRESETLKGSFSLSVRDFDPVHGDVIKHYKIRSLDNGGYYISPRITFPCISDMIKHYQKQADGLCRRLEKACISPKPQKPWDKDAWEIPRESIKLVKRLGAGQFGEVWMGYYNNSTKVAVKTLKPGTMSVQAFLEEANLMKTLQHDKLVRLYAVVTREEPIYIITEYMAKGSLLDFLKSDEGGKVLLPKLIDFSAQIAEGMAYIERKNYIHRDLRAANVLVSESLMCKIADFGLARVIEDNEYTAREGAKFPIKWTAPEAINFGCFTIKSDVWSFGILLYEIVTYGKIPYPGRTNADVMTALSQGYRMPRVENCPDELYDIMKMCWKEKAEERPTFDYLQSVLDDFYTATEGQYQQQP
Sequence of Tyrosine-protein kinase Lck (Homo sapiens) (P06239 2-509 limits assumed): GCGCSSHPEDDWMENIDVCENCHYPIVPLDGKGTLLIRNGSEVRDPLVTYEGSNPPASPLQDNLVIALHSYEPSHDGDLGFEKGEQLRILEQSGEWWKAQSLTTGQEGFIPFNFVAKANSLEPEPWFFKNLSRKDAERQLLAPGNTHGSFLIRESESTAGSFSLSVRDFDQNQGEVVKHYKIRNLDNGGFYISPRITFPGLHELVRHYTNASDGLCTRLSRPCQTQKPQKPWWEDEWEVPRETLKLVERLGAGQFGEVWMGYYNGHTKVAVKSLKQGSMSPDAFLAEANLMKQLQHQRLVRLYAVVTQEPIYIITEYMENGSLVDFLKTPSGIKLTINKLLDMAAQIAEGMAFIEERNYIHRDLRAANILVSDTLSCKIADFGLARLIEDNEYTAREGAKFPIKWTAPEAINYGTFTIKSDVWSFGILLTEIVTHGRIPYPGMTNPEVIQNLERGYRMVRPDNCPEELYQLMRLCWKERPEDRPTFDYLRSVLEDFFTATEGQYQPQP

Consider `O=C1NC(=O)/C(=C\c2ccc3nccnc3c2)S1`, for which the residual activity worked out at 84% in assay [1]; 81% in [2]; 61% in [3]; 99% in assay [4]; 89% in [5]; 82% in [6]. Moreover, the residual activity is 77% in assay [7], 98% in assay [8], 96% in assay [9] and 87% in assay [10].

`CCN(CC)CCCCN1c2ccccc2Oc2ccc(Cl)cc21`: the residual activity in assay [1] came to 120%; in assay [2], 101%; in assay [3], 64%; in assay [4], 102%; in [5], 67%; in assay [6], 112%. Moreover, the residual activity turned out to be 114% in [7], 116% in [8], 104% in assay [9] and 115% in assay [10].

Turning to `CO[C@H]1C[C@@H]2CC[C@@H](C)[C@@](O)(O2)C(=O)C(=O)N2CCCC[C@H]2C(=O)O[C@H]([C@H](C)C[C@@H]2CC[C@@H](O)[C@H](OC)C2)CC(=O)[C@H](C)/C=C(\C)[C@@H](O)[C@@H](OC)C(=O)[C@H](C)C[C@H](C)/C=C/C=C/C=C/1C`, the residual activity worked out at 80% in [1]; 102% in assay [2]; 124% in [3]; 86% in assay [4]; 131% in assay [5]; 83% in [6]. Moreover, the residual activity in assay [7] is 116%; in [8], 102%; in assay [9], 101%; in assay [10] it was 86%.

`Cc1ccc(S(=O)(=O)/C=C/C#N)cc1`: the residual activity in assay [1] amounted to 94%; in assay [2] it was 87%; in assay [3], 97%; in assay [4], 92%; in assay [5] it was 94%; in assay [6], 97%. In addition, the residual activity in assay [7] turned out to be 114%; in [8] it was 113%; in assay [9], 110%; in [10] it was 93%.

Turning to `O=[N+]([O-])c1ccc(-c2nc(-c3ccc(F)cc3)c(-c3ccncc3)[nH]2)cc1`, the residual activity was 86% in assay [1]; 92% in assay [2]; 82% in assay [3]; 75% in assay [4]; 23% in [5]; 85% in [6]. Besides, the residual activity in [7] amounted to 72%; in assay [8] it was 113%; in assay [9] it was 109%; in assay [10] it was 92%.

`Cc1nc(-c2ccccc2)c(-c2ccncc2)o1`: the residual activity turned out to be 59% in assay [1]; 45% in assay [2]; 42% in [3]; 0% in assay [4]; 0% in [5]; 116% in assay [6]. For the same compound, the residual activity is 97% in assay [7], 118% in assay [8], 100% in assay [9] and 95% in assay [10].

As to `Cn1cc(/C=C2\C(=O)Nc3ccc(S(N)(=O)=O)cc32)c2ccccc21`, the residual activity stood at 14% in [1]; 30% in assay [2]; 34% in assay [3]; 10% in assay [4]; 1% in [5]; 85% in assay [6]. Also, the residual activity in assay [7] came to 90%; in assay [8] it was 106%; in [9] it was 103%; in assay [10] it was 83%.

Take `COc1cc2ncnc(Nc3ccc(NC(=O)c4ccccc4)cc3)c2cc1OC`: the residual activity was 17% in assay [1]; 30% in assay [2]; 9% in assay [3]; 32% in assay [4]; 6% in assay [5]; 88% in [6]. In addition, the residual activity was determined as 83% in assay [7], 103% in assay [8], 103% in [9] and 108% in [10].

As to `Cn1cnc2cc3c(Nc4cccc(Br)c4)ncnc3cc21`, the residual activity in [1] is 24%; in assay [2], 41%; in [3], 34%; in [4] it was 8%; in [5] it was 2%; in [6], 103%. For the same compound, the residual activity amounted to 85% in assay [7], 107% in assay [8], 95% in assay [9] and 108% in assay [10].

For the compound `CC(=O)O/N=C1\C(=C2\C(=O)Nc3cc(Br)ccc32)Nc2ccccc21`, the residual activity in [1] came out at 13%; in [2], 63%; in assay [3], 26%; in assay [4], 12%; in assay [5], 4%; in assay [6], 98%. For the same compound, the residual activity in assay [7] was found to be 102%; in assay [8] it was 105%; in assay [9] it was 93%; in assay [10] it was 87%.

On to `Oc1ccc(-c2nc(-c3ccc(F)cc3)c(-c3ccncc3)[nH]2)cc1`, for which the residual activity was 45% in [1]; 80% in [2]; 26% in assay [3]; 66% in [4]; 11% in assay [5]; 123% in assay [6]. For the same compound, the residual activity worked out at 93% in assay [7], 113% in assay [8], 98% in assay [9] and 87% in [10].

On to `CC(C)n1cnc2/c(=N/c3cccc(Cl)c3)nc(NCCO)[nH]c21`, for which the residual activity worked out at 37% in assay [1]; 86% in [2]; 40% in assay [3]; 20% in assay [4]; 2% in assay [5]; 92% in assay [6]. For the same compound, the residual activity in assay [7] turned out to be 77%; in assay [8], 117%; in [9], 78%; in [10], 91%.

Regarding `O=C(Nc1cccc(Nc2nccc(Nc3cccc(C(F)(F)F)c3)n2)c1)C1CC1`, the residual activity in [1] is 19%; in assay [2], 57%; in assay [3], 42%; in assay [4] it was 41%; in assay [5] it was 6%; in [6], 89%. For the same compound, the residual activity in assay [7] was 91%; in assay [8], 89%; in [9] it was 84%; in assay [10] it was 115%.

Turning to `Nc1n[nH]c2nnc(-c3c(-c4ccccc4)nn4ccccc34)cc12`, the residual activity was found to be 58% in [1]; 94% in assay [2]; 68% in assay [3]; 66% in assay [4]; 33% in assay [5]; 21% in assay [6]. Besides, the residual activity is 3% in assay [7], 68% in assay [8], 13% in [9] and 102% in assay [10].

For the compound `N#C/C(=C(\N)Sc1ccc(N)cc1)c1ccccc1C(F)(F)F`, the residual activity was 103% in [1]; 110% in assay [2]; 74% in assay [3]; 65% in assay [4]; 67% in assay [5]; 95% in [6]. Besides, the residual activity amounted to 114% in assay [7], 104% in assay [8], 90% in assay [9] and 70% in assay [10].

With `CC#CC(=O)Nc1cc2c(Nc3ccc(F)c(Cl)c3)ncnc2cn1`, the residual activity in [1] turned out to be 71%; in assay [2], 97%; in [3] it was 84%; in assay [4] it was 78%; in assay [5], 51%; in assay [6], 100%. The residual activity in assay [7] amounted to 88%; in assay [8], 101%; in [9] it was 103%; in assay [10] it was 89%.

For the compound `N#CCCc1ccc2c(c1)-c1[nH]c3ccc([N+](=O)[O-])cc3c1CC(=O)N2`, the residual activity worked out at 13% in [1]; 24% in assay [2]; 23% in assay [3]; 5% in assay [4]; 0% in assay [5]; 58% in [6]. Besides, the residual activity in [7] amounted to 34%; in assay [9], 51%; in [10], 57%.

As for `CC(C)n1cnc2c(NCc3ccccc3)nc(NCCCO)nc21`, the residual activity in assay [1] stood at 70%; in assay [2] it was 87%; in assay [3], 86%; in [4], 53%; in assay [5] it was 38%; in [6], 87%. Moreover, the residual activity in assay [7] stood at 92%; in [8] it was 100%; in assay [9] it was 90%; in [10], 72%.

In the case of `CN(C)CCCn1cc(C2=C(c3c[nH]c4ccccc34)C(=O)NC2=O)c2ccccc21`, the residual activity in assay [1] was found to be 49%; in [2], 80%; in [3] it was 43%; in assay [4], 79%; in assay [5] it was 22%; in [10], 108%.

Regarding `N#CC(C#N)=C(N)/C(C#N)=C/c1ccc(O)cc1`, the residual activity in [4] turned out to be 93%; in assay [5], 70%; in assay [8], 118%; in assay [10], 94%.

In the case of `Nc1cccc(-c2cc3c(Oc4cccc(O)c4)ncnc3[nH]2)c1`, the residual activity is 7% in assay [1]; 4% in [2]; 0% in assay [3]; 2% in [4]; -1% in [5]; 120% in [8]. For the same compound, the residual activity was found to be 83% in [9] and 71% in assay [10].
